# Compound activity (PubChem)
# IDH1 R132H inh = human IDH1 R132H inhibition. AID 602179. IDH1-R132H enzyme, NADPH consumption, diaphorase/resazurin fluorescence. 390,000 tested, 0.093% active. Potency, µM (highest dose often 76.6 µM), actives largely listed as inhibitors. O75874; also: nearly all actives have a fitted effect of over 65% in size
# Target sequence (O75874 whole entry R132H, stated change not applied): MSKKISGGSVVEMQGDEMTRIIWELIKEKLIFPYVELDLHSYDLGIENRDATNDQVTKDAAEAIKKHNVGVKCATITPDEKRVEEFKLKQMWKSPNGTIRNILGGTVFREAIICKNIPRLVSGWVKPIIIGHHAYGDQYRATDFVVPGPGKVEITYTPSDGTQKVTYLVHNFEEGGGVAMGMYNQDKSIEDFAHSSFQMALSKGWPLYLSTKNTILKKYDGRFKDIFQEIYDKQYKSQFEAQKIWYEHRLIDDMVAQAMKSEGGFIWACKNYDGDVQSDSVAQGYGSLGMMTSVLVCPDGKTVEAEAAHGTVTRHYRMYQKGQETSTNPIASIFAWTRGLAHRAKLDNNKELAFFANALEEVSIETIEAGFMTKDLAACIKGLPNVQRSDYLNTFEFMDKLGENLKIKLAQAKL
#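 IDH1-R132H (0.5 ug/mL dispensed) in pH 7.5 Tris buffer was preincubated 30 min with compound, then given a substrate mix of 0.016 mM NADPH and 2 mM alpha-KG for 80 min at room temperature; remaining NADPH was read by diaphorase/resazurin fluorescence.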
# Mito fusion yeast = inhibitors of mitochondrial division or activators of mitochondrial fusion. S. cerevisiae fusion-defective mutant growth rescue, CellTiterGlo 48 h. Potency, µM (highest dose often 46.1 µM), most hits filed as activators. 320,000 tested, 0.23% active; also: nearly all actives have a fitted effect of over 45% in size
#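 Luminescent cell viability in 1536-well qHTS format served as the measure of rescued growth in ts fusion-mutant S. cerevisiae cultured on non-fermentable YPEG for 48 hours at 37C.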
# LDHA inh = LDHA (human) enzyme inhibition. 480,000 tested, 0.15% active. purified LDHA, NADH/diaphorase-resazurin fluorescence; hits give low values. activity change, % (values are at about 110 or 230 µM). P00338; in the data active = activity change below about -30%; inconclusive = mostly about -25% to -30%
#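 LDH5 2 nM; NADH 0.06 mM, pyruvate 0.2 mM; 200 mM Tris pH 7.4, EDTA, Tween-20; 5 min RT. Detection: diaphorase 0.133 mg/mL + resazurin 37 µM, fluorescence ex540/em590 at 0 and 20 min; normalized to enzyme-free and DMSO wells.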
# ClpP mod = qHTS Assay for Activators of ClpP. Potency, µM (top dose mostly 57.5 µM). 340,000 tested, 1.9% active. purified B. subtilis ClpP, FRET peptide cleavage, 20 min; active = well fitted falling curve with a large enough effect; inconclusive = small, poorly fitted or top-dose-only effect; inactive = no such curve, though single readings can be large or run the other way; also: the source files actives as falling curves though it sought activators and does not explain the sign; nearly all actives have a fitted effect of over 65% in size
#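 Purified B. subtilis ClpP, 10 microg/mL final in Tris/HCl pH8 with KCl, BSA, glycerol and Tween-20, cleaved an Abz/nitrotyrosine-quenched decapeptide. Fluorescence (ex 320, em 430) was read at 0 and 20 min at room temperature. Delta was normalized to 5.8 microM ADEP and DMSO/no-enzyme controls.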
# S-ASM inh = inhibitors of human secretory acid sphingomyelinase | Potency, µM (highest dose often 57.5 µM), actives largely listed as inhibitors | 340,000 tested, 0.006% active | placental ASM, HMU-PC fluorogenic substrate, 60 min | P17405
#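 qHTS format. ASM enzyme prepared from human placenta hydrolyses the fluorogenic substrate HMU-PC0 (9 uM final) over 60 min at 37 °C after a 10 min compound preincubation.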
# RGS4 inhibitor = human RGS4 inhibition | Transcreener GDP fluorescence polarization, RGS4-accelerated GTP hydrolysis | Potency, µM (top dose mostly 114 µM), hits mostly inhibitors | 390,000 tested, 0.039% active; also: nearly all actives have a fitted effect of over 75% in size
#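 MLSMR compounds (23 nl, pin-transferred) preincubated 10 min at room temperature with a 500nM (2x) first reagent, then RGS4 at 900nM (2x) plus Transcreener GDP mix added; fluorescence polarization (620/688 nm) read before and after 90 min at 30 °C.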
# Resorufin autofl = counter-screen for mutant IDH1 inhibitors: fluorescence interference. inhibition of signal, % at 51.2 µM. shares compounds with IDH1 R132H inh. Resorufin detection reagent fluorescence interference, cell-free. 750 tested, under 10 active
# IDH1 WT = selectivity of mutant IDH1 inhibitors: human wild-type IDH1 | Potency, µM (titrated, usually from 115 µM), most hits filed as inhibitors | 750 tested, 9% active | shares compounds with IDH1 R132H inh | WT IDH1 enzyme, NADPH diaphorase/resazurin fluorescence; also: nearly all actives have a fitted effect of over 55% in size
# Target sequence (O75874 whole entry, looked up): as the sequence (O75874 whole entry R132H, stated change not applied) above, with H132R counted along it
# mIDH1 confirm = inhibits human mutant IDH1 enzyme in cherrypick confirmation; IDH1 R132H enzyme, NADPH diaphorase/resazurin fluorescence; 750 tested, 83% active; shares compounds with IDH1 R132H inh; Potency, µM (series often up to 76.6 µM), most hits filed as inhibitors; also: nearly all actives have a fitted effect of over 50% in size
# ClpP validation = inhibits B. subtilis ClpP protease, hit validation; shares compounds with ClpP mod; purified B. subtilis ClpP, FRET-FV substrate cleavage, 20 min; Potency, µM (doses to about 57.5 µM), most hits filed as inhibitors; 470 tested, 40% active; also: nearly all actives have a fitted effect of over 70% in size
# Hits are given with their value; n = inactive; u = inconclusive; x = not tested or not shown; [ ] = dose if it differs, or a comment. Many of the other results were omitted from the sample, so hits are more common in it than they were. Unless noted, calls follow the shape of the dose curve; as a rule, active = well fitted curve in the direction sought with a large enough effect; inconclusive = small, poorly fitted or top-dose-only effect, or another doubt; inactive = no such curve, though single readings can be large; an effect the other way counts as inactive or inconclusive.
SMILES,IDH1 R132H inh,Mito fusion yeast,LDHA inh,ClpP mod,S-ASM inh,RGS4 inhibitor,ClpP validation,others
COc1ccc(-c2ccc(N(C)C)cc2)cc1[C@H]1[C@H]2C=CC[C@@H](C)[C@@H]2C(=O)N1Cc1ccccc1,n,n,n,2.2µM,n,n,34µM,
CCOC(=O)c1cc2c(ccc3ccccc32)oc1=O,n,n,n,n,n,n,x,
COc1ccc(NC(=O)c2sc3c(c2C)C(c2cccc(C(F)(F)F)c2)CC(=O)N3)cc1 (stereo not drawn),x,x,n,x,x,x,x,
C=CCn1c(-c2ccc(OC)cc2)nc2ccccc21,n,n,n,u,n,n,x,
CCOC(=O)c1cccc(NS(=O)(=O)c2c(-c3ccc(C)cc3)csc2C(=O)OC)c1,x,x,n,x,x,x,x,
O=C1Cc2cc(S(=O)(=O)N3CCNCC3)ccc2N1,n,x,n,n,n,u,n,
Cc1ccc(C2C(C#N)=C(N)Oc3cc(C)n(C)c(=O)c32)s1 (stereo not drawn),x,x,n,x,x,x,x,
CC(=O)Nc1ccc2nc(-c3ccccc3)cn2c1,n,n,n,3.5µM,x,n,22µM,
Cc1ccc(C(=O)N(C)C2CCN(CCc3ccccn3)CC2)s1,x,x,n,x,x,x,x,
Cc1ccc(NC(=O)Cn2c(=O)n(Cc3ccco3)c(=O)c3oc4ccccc4c32)cc1C,n,x,n,n,x,n,x,
Cc1cc(C)n2nc(-c3sccc3-n3c(C)ccc3C)cc2n1,n,n,n,n,n,n,u,
CCc1ccc2c(c1)C(NC(C)=O)C(=O)N2CCN1CCOCC1 (stereo not drawn),46.5µM,n,n,x,n,n,x,Resorufin autofl=n;IDH1 WT=u;mIDH1 confirm=25.1µM
O=C(Oc1ccc2c(c1)O/C(=C\c1ccncc1)C2=O)c1ccccc1,52.1µM,n,n,n,n,n,x,Resorufin autofl=n;IDH1 WT=n;mIDH1 confirm=35.5µM
Cc1ccc(NC(=O)Cn2c(=O)n(CCC(C)C)c(=O)c3cccnc32)cc1C,n,x,n,n,x,n,n,
Cc1cc(C)cc(C(=O)N(Cc2ccco2)c2c(N)n(Cc3ccccc3)c(=O)[nH]c2=O)c1,n,n,n,10µM,n,n,n,
O=C(NCCC(=O)N1CCCC1)c1ccc2c(c1)CCC2,x,x,n,x,x,x,x,
c1ccc(-c2ccc(-c3csnn3)cc2)cc1,n,n,n,n,n,n,n,
CCOC(=O)c1ccc(N2C(=O)c3n[nH]c(-c4cccs4)c3C2c2cccc(O)c2)cc1 (stereo not drawn),u,x,n,n,x,n,x,Resorufin autofl=n;IDH1 WT=n;mIDH1 confirm=16µM
CCN(C(=O)N(CC)c1ccccc1)c1ccccc1,n,n,n,n,n,n,x,
COc1ccccc1NC(=O)COC(=O)c1cc(C)nc2ccccc12,n,n,n,n,n,n,x,
Cc1cc(N2CCOCC2)nc2ccc(NC(=O)CCC(=O)N3CCCCC3)cc12,n,n,n,7.1µM,n,n,24µM,
O=C(c1ccccn1)N(Cc1ccco1)C1(C(=O)NC2CCCC2)CCCCC1,n,n,n,2.5µM,n,n[11.4 µM],n,
